A word on the AC50: it is the concentration at which the activity in the assay is half-maximal.

Results filed as inconclusive are left out. Activity calls are given as the source filed them. How the source made its calls: active means hit-call score of the fitted dose curve at least 0.9, where 1 is the maximum; inconclusive means response in the unintended direction; inactive means score below 0.9.

The first assay in a line: Tanguay_ZF_120hpf_OTIC_legacy: (Legacy) Oregon State University Tanguay Lab 120 Hour Post-fertilization zebrafish Assay for Otic Vesicle Malformation (AID 2283639). In a few lines:
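Binary scoring of otic vesicle defects at 120 hpf in zebrafish (Tropical 5D) held under static exposure at 28C, sealed and shaded, with final DMSO 0.64%. Embryos dying by 24 or 120 hpf excluded; fitted positively against DMSO.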
With `C#C[C@]1(O)CC[C@H]2[C@@H]3CCC4=CC(=O)CC[C@@H]4[C@H]3CC[C@@]21C`, the compound was classed as inactive.
Take `CCCCCCCCCCCCc1ccccc1S(=O)(=O)O`: the compound was called inactive.
For `CN1CCC[C@H]1c1cccnc1`, the outcome was inactive.
Take `COCC(C)OCC(C)O` (stereo not given): the compound was called inactive.
Still for that read-out and setting: the value for `ClC1=C(Cl)C(Cl)(Cl)C(Cl)=C1Cl` was “inactive”; that for `CN(C)C=O` was “inactive”.

The next assay is described as follows: Tanguay_ZF_120hpf_PE_legacy: (Legacy) Oregon State University Tanguay Lab 120 Hour Post-fertilization zebrafish Assay for Pericardial Edema (AID 2283640).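 On AC50: potency for increased incidence of pericardial edema versus DMSO baseline.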 The method in brief:
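Scoring was binary, by brightfield microscopy at 120 hpf, and skipped where mortality occurred. Wild-type embryos were kept under sealed, foil-covered static exposure at 28C in 0.64% (vol/vol) DMSO.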
Regarding `CC1=C(/C=C/C(C)=C/C=C/C(C)=C/C(=O)O)C(C)(C)CCC1`, the AC50 is 193 nM (active).
`CCCCCCCCOC(=O)CCCCCCCCC(=O)OCCCCCCCC`: the call was inactive.
In the case of `CCOC(=O)CC(O)(CC(=O)OCC)C(=O)OCC`, the compound was classed as inactive.
With `CC[C@H](C)[C@@H](C(=O)O)n1sc2ccccc2c1=O`, the outcome was inactive.
As to `NC(=O)N(O)[C@@H]1C=C[C@H](Oc2cccc(Oc3ccc(F)cc3)c2)C1`, the call was inactive.
Still for that read-out and setting: under `CCCCCCCCCCCCCCCS(=O)(=O)Oc1ccccc1` stands “inactive”; under `CC(=O)NC1(c2cccc(F)c2)CCN(CC[C@@]2(c3ccc(Cl)c(Cl)c3)CN(c3ccccc3)C(=O)CO2)CC1`, “inactive”; under `Cc1cc(C)c(O)c(C)c1`, “inactive”.
As for `CC(C)(C)c1cccc(C(C)(C)C)c1O`, the compound was classed as inactive.
The same measure, in the same setting: under `CCCOc1sc(C(=O)N2CCC(c3cc(CN)ccc3F)CC2)c(C)c1Br` stands “inactive”; under `OC1CCCCC1`, “inactive”; under `CC(C)(C)c1cc(C(C)(C)C)c(O)c(C(C)(C)C)c1`, “inactive”.
Still for that read-out and setting: under `CCN(CC)CCNc1ccc(CNC=O)c2sc3ccc(OC)cc3c(=O)c12` stands “inactive”.
For `CCc1nn(C2CCCCC2)c2cc(C3(C#N)CCC(C(=O)O)CC3)ccc12` (stereo not given), the AC50 was 270 nM (active).
For `CC(=O)CC(C)(C)O`, the call was inactive.
The same measure, in the same setting: the value for `CCCCCCC(=O)O` was “inactive”; that for `COC(=O)CCCCC(=O)OC` was “inactive”; that for `C=C(C)C(=O)OCCC(F)(F)C(F)(F)C(F)(F)C(F)(F)C(F)(F)C(F)(F)F` was “inactive”.
For `CCCCOCCO`, the result was inactive.
Regarding `CC(C)CCCCCCOC(=O)CCCCC(=O)OCCCCCCC(C)C`, the compound was classed as inactive.
Still for that read-out and setting: under `c1ccc2c(c1)ccc1ccccc12` stands “inactive”.
On to `O=C(O)c1ccccc1C(c1ccc(O)cc1)c1ccc(O)cc1`, for which the compound was classed as inactive.
On the same count and under the same terms, the value for `OCCC(F)(F)C(F)(F)C(F)(F)C(F)(F)C(F)(F)C(F)(F)F` was “inactive”; that for `C[C@@H]1C[C@H]2[C@@H]3CCC4=CC(=O)C=C[C@]4(C)[C@@]3(F)[C@@H](O)C[C@]2(C)[C@@]1(O)C(=O)COP(=O)(O)O` was “inactive”; that for `C#C[C@]1(O)CC[C@H]2[C@@H]3CCC4=CC(=O)CC[C@@H]4[C@H]3CC[C@@]21C` was “inactive”.
With `CCCCCCCCCCCCc1ccccc1S(=O)(=O)O`, the compound was called inactive.
The same measure, in the same setting: the value for `CN1CCC[C@H]1c1cccnc1` was “inactive”; that for `COCC(C)OCC(C)O` (stereo not given) was “inactive”.
For `ClC1=C(Cl)C(Cl)(Cl)C(Cl)=C1Cl`, the compound was called inactive.

Source of the values: PubChem BioAssay (EPA / NIEHS).
